# Test results: PubChem BioAssay AID1578 (Sanford-Burnham Center for Chemical Genomics, 2009)
# The whole screen tested about 290,000 compounds, of which about 3,000 (1%) were called active. Many of the other results were omitted from the sample, so actives are more common in it than they were. Unmarked numbers belong to inactive results. No stated cut-off is given here; in the data, active means inhibition mostly above about 36% (no sharp cut-off); inactive means mostly below about 34%.
# Experiment: NOD1 signaling inhibitors, primary screen, cell-based, luminescence, uHTS (AID 1578);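 further: HEK-293T reporter cells stimulated with the NOD1 agonist gamma-tri-DAP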
# Details: NOD1-driven NF-kB luciferase reporter cells, at 4 µM, stronger effect = higher value
row,SMILES,inhibition
1,O=C(Oc1cccc2cccnc12)c1cccc([N+](=O)[O-])c1,-8.5%
2,CCC(C(=O)c1ccc2ncccc2c1)c1ccccc1 (configuration not stated),-3.6%
3,CC(C)C(=O)Nc1ccc(Cl)cc1-c1nc2ccccc2[nH]c1=O,34.6%
4,CC(C)[C@H]1COC(NC2=N[C@@H](C(C)C)CO2)=N1,75.5% (active)
5,COc1ccccc1NC(=O)Cc1coc2cc(C)ccc12,-17.5%
6,COC(=O)c1ccccc1NC(=O)Nc1cc(C)ccn1,-16.6%
7,C=C1CCC[C@]2(C)C[C@H]3OC(=O)C(CN(C)CC(OC)OC)[C@H]3CC12 (some centres not stated),-4.9%
8,COc1ccc2nc(-n3c(O)c(C4=c5ccccc5=NC4=O)[nH]c3=S)sc2c1,93% (active)
9,O=C(Cc1cccs1)Nc1nc2c(ccc3ccccc32)s1,35.8% (active)
10,COc1cccc2cc(C(=O)NCc3ccc(Cl)cc3)c(=N)oc12,85.8% (active)
11,Cc1oc(-c2ccc(Cl)cc2)nc1CN1CCC(C(=O)NCCCN2CCCC2=O)CC1,17.3%
12,O=C(NNc1cc(Cl)ccc1Cl)C1CCC1,-7.1%
13,N#C/C=C1\n2c(nc3ccccc32)OC12CCCCC2,-4%
14,O=C(/C=C/Nc1ccc(Br)cc1F)c1ccco1,53.7% (active)
15,CCOC(=O)C1=C(O)c2ccccc2C(=O)/C1=C\c1ccc(CC)cc1,15.2%
16,Cn1c(Cc2ccccc2)nnc1SCC(=O)N1CCN(c2ccccc2)CC1,-14.3%

row,SMILES,inhibition
1,Cc1nc2cc(NS(=O)(=O)c3c(C)c(C)cc(C)c3C)ccc2s1,22.1%
2,c1ccc(-c2nnnc3ccccc23)cc1,-26.7%
3,O=C(COc1cccc(Cl)c1)Nc1nc(-c2ccc(S(=O)(=O)N3CCOCC3)cc2)cs1,53.1%
4,Cc1ccc(S(=O)(=O)/N=C(\CN2CCOCC2)N2CCOCC2)cc1,0.6%
5,N#C/C(=C\c1ccccc1[N+](=O)[O-])C(=O)NCc1ccccc1,-5%
6,Cc1cccc(Cc2cnc(N3C(=N)SC(c4ccccc4)C3=O)s2)c1 (configuration not stated),95.5% (active)
7,CCCCCCc1cc2cc(C(=O)Nc3ccccc3)c(=O)oc2cc1O,34.1%
8,Oc1c(Cl)cc(Cl)cc1/C=N/NC(=S)NC1CC2C=CC1C2 (configuration not stated),26.6%
9,NC(=O)c1cc2cc(Cl)ccc2oc1=Nc1cccc(C(F)(F)F)c1,-9.4%
10,CC(=O)NNC(=O)c1ccncc1,-26.4%
11,CC1CCN(CC2C(=O)O[C@@H]3C[C@@]4(C)CCC[C@H](C)C4=C[C@H]23)CC(C)(C)C1 (some centres not stated),15.4%
12,Cc1cc(C)nc(NS(=O)(=O)c2ccc(NC(=O)c3ccccc3[N+](=O)[O-])cc2)n1,-22.1%
13,O=C(Nc1ccccc1NC(=O)c1ccc(F)cc1)c1ccc(F)cc1,5.1%
14,COc1ccc(/C=C2\CCC/C(=C\c3ccc(OC)c(OC)c3OC)C2=O)c(OC)c1OC,-1%
15,O=C1C=C(Nc2ccccc2)c2ccccc2C1=O,-24.6%
16,COC(=O)c1c(C(=O)OC)c(-c2ccc(Cl)c(Cl)c2)n2c1CCC2,-14.5%
